High-throughput results from PubChem BioAssay.
An excerpt weighted towards active compounds, which were near 2.9% of everything screened.
ABHD5 PLIN5 PPI – ABHD5-PLIN5 interaction inhibitors, primary screen, cell lysate, split luciferase complementation, luminescence; hit rate 0.78% among 360,000; inhibition, % at 4 µM; AID 602281, 2012; Split G. princeps luciferase complementation, 4 h; Perilipin-5 (Homo sapiens) + 1-acylglycerol-3-phosphate O-acyltransferase ABHD5 (Homo …;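 active = inhibition above the mean inhibition across every tested compound plus 3 SD, cut at about 22% in these data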;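 also: 0% = DMSO only wells and the 100% control is not disclosed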
Myeloid diff MLP – induction of myeloid progenitor differentiation, primary screen, cell-based, flow cytometry, MLPCN library; ER-HoxA9 myeloid progenitors, lysozyme-GFP differentiation; calls only at 10 µM; hit rate 1% among 360,000; AID 624256, 2012;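 active = normalized GFP-positive differentiation at or above the plate's own cutoff, the solvent-only control mean plus 3 SD; inconclusive = no clear call, values can overlap the other calls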;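 also: cells exposed to compound for four days before flow analysis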
HGIII-sPLA2 inh – human group III sPLA2 inhibitors, primary screen, biochemical, QFRET, BODIPY PC-A2 liposome substrate; Group 3 secretory phospholipase A2 (Homo sapiens), Q9NZ20; QFRET BODIPY PC-A2 liposome hydrolysis, fluorescence; inhibition, % at 12.2 µM; hit rate 0.56% among 370,000; AID 743126, 2013;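 active = inhibition above mean plus 3 SD of compounds lying within the high and low control bounds, cut at about 19% in these data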;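 also: 0% = median of test compound wells and 100% = no enzyme DMSO wells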
Cardio protect – cardioprotection against H2O2-induced cell death, primary screen, uHTS, H9c2 cells, ATPLite luminescence. protection from H2O2 cell death, % at 20 µM. hit rate 0.63% among 360,000. AID 588492, 2011. H9c2 cardiomyocytes, H2O2 injury protection, 2 h;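 active = compounds giving at least 50% protection of heart cells from peroxide-induced death in the single-dose screen, raw or plate-pattern-corrected value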;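 also: 0% = DMSO wells with peroxide and 100% = DMSO wells without peroxide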
Rtt109 HAT inh – inhibitors of C. albicans Rtt109/Vps75 HAT, primary screen, biochemical, ThioGlo CoA-SH fluorescence, plate reader | Histone acetyltransferase RTT109 (Candida albicans (strain SC5314 / ATCC MYA-2876)), … | purified Rtt109/Vps75, 4 h | inhibition, % at 34.9 µM | hit rate 0.16% among 330,000 | AID 540336, 2011;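 active = inhibition of at least 50% in every replicate; inconclusive = best replicate reaches 50% inhibition but some replicates fall short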
DAGLB inh – DAGLB lipase inhibitors, primary screen, biochemical, fluorescence, HTS; AID 504411, 2011; HEK293T DAGLB membrane lysate, EnzChek fluorogenic substrate; inhibition, % at 5.17 µM; Diacylglycerol lipase-beta (Homo sapiens), Q8NCG7; hit rate 0.059% among 340,000; in the data active = inhibition above about 34%;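 also: 0% = enzyme with vehicle and 100% = wells lacking enzyme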
Target sequence (Q8NCG7 whole entry, looked up): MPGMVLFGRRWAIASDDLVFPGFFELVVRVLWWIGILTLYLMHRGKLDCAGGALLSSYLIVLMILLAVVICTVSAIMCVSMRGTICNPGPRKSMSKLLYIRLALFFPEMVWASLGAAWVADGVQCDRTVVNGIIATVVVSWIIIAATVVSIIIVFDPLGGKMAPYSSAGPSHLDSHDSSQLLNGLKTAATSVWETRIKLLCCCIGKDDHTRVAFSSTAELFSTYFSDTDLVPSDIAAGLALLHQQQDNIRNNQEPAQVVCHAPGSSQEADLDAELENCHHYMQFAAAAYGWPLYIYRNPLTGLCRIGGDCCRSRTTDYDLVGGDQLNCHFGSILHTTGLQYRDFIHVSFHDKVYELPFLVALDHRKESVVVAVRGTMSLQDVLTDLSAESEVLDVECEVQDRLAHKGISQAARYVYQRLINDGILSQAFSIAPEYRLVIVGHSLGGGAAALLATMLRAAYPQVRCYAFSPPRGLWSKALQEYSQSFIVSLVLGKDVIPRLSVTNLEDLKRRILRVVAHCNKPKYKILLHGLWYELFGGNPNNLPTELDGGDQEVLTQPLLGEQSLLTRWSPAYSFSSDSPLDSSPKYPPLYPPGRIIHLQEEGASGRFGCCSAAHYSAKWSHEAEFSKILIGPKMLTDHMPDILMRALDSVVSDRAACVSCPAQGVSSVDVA
Starred values were filed as active, the others as inactive.

`COc1ccc(OC)c(NC(=O)COC(=O)c2c3c(nc4ccccc24)CCCC3)c1` gave ABHD5 PLIN5 PPI 11, Myeloid diff MLP inconclusive, HGIII-sPLA2 inh -10, Cardio protect 56*, Rtt109 HAT inh 3 and DAGLB inh -13.
`O=C(/C=C/c1ccc(F)cc1)NC(=S)NNC(=O)c1cnccn1` gave ABHD5 PLIN5 PPI 9, Myeloid diff MLP inconclusive, HGIII-sPLA2 inh 11, Cardio protect 52*, Rtt109 HAT inh 4 and DAGLB inh 3.
Screening O=C(Nc1nnc(C2CC2)s1)c1cc(-c2ccccc2)nn1-c1ccccc1 returned ABHD5 PLIN5 PPI -1, Myeloid diff MLP inactive, HGIII-sPLA2 inh 8, Cardio protect 52*, Rtt109 HAT inh -2 and DAGLB inh -1.
`CCOC(=O)C(=O)N1c2ccccc2C(N(C(=O)C(=O)OCC)c2ccccc2)CC1C` (centres undefined) gave ABHD5 PLIN5 PPI -7, Myeloid diff MLP inactive, HGIII-sPLA2 inh 4, Cardio protect 13, Rtt109 HAT inh -3 and DAGLB inh -4.
CCC(=O)NNc1nc2c(C)cccc2s1 was read as ABHD5 PLIN5 PPI 6, Myeloid diff MLP inactive, HGIII-sPLA2 inh 3, Cardio protect 3, Rtt109 HAT inh 8 and DAGLB inh 0.
Cc1ccc(S(=O)(=O)c2c(N)n(NC(=O)C3CC3)c3nc4ccccc4nc23)cc1 was read as ABHD5 PLIN5 PPI 2, Myeloid diff MLP inactive, HGIII-sPLA2 inh -23, Cardio protect -3, Rtt109 HAT inh -5 and DAGLB inh -1.
`COc1ccc2c(c1)-c1c(ssc1=S)C(C)(C)N2` gave ABHD5 PLIN5 PPI 1, Myeloid diff MLP inactive, HGIII-sPLA2 inh 12, Cardio protect -5, Rtt109 HAT inh 0 and DAGLB inh 36*.
Screening CCOC(=O)CSc1[nH]c2cc(OC)ccc2c1[N+](=O)[O-] returned ABHD5 PLIN5 PPI 6, Myeloid diff MLP inactive, HGIII-sPLA2 inh 7, Cardio protect 9, Rtt109 HAT inh 4 and DAGLB inh -1.
CCN1CCN(C(c2cccs2)C(C)NC(=S)NC2CCCCC2)CC1 (centres undefined) was read as ABHD5 PLIN5 PPI -1, Myeloid diff MLP inactive, HGIII-sPLA2 inh 12, Cardio protect 0, Rtt109 HAT inh -33 and DAGLB inh 5.
`Cc1noc(C)c1C(=O)N1CCC2(CC1)Oc1ccc(F)cc1C(=O)C21CC(c2ccc(Cl)cc2)=NO1` (centres undefined) gave ABHD5 PLIN5 PPI 3, Myeloid diff MLP active, HGIII-sPLA2 inh -9, Cardio protect 2, Rtt109 HAT inh -4 and DAGLB inh -2.
For CC(=O)Oc1ccc2nc(-c3ccc(Br)o3)oc(=O)c2c1 the results were ABHD5 PLIN5 PPI -8, Myeloid diff MLP inactive, HGIII-sPLA2 inh -6, Cardio protect 1, Rtt109 HAT inh 0 and DAGLB inh -1.
For O=C1C=C(c2ccc(C(=O)O)cc2)C[C@@H](c2ccc(Cl)cc2)C1 the results were ABHD5 PLIN5 PPI 4, Myeloid diff MLP inactive, HGIII-sPLA2 inh -10, Cardio protect 9, Rtt109 HAT inh 0 and DAGLB inh -1.
For COc1ccc2cc3[n+](cc2c1O)CCc1cc2c(cc1-3)OCO2 the results were ABHD5 PLIN5 PPI -21, Myeloid diff MLP inactive and HGIII-sPLA2 inh 8.
Cc1ccn(CC(=O)N/N=C/c2cc([N+](=O)[O-])ccc2O)n1 was read as ABHD5 PLIN5 PPI 13, Myeloid diff MLP inactive, HGIII-sPLA2 inh -2, Cardio protect 67* and DAGLB inh 4.
Nc1cc2[nH]c(=O)c3ccccc3c2cc1Br was read as ABHD5 PLIN5 PPI -8, Myeloid diff MLP inactive, HGIII-sPLA2 inh -14, Cardio protect 62*, Rtt109 HAT inh 4 and DAGLB inh 3.
`CCCC1=[N+](CC(=O)c2ccc(C)cc2)CCn2cccc21` gave ABHD5 PLIN5 PPI 0, Myeloid diff MLP active, HGIII-sPLA2 inh -10, Cardio protect -12, Rtt109 HAT inh 23 and DAGLB inh -1.
O=C1N(Cc2cccc(Cl)c2)C[C@@H]2C[C@@H](c3cccc4ncccc34)N3CCC[C@@]123 was read as ABHD5 PLIN5 PPI 9, Myeloid diff MLP inactive, HGIII-sPLA2 inh -9, Cardio protect -4, Rtt109 HAT inh -4 and DAGLB inh 0.
